Measured values as given in PubChem BioAssay AID602293 (National Center for Advancing Translational Sciences (NCATS), 2012).
The campaign covered roughly 1,300 compounds. About 30 (2%) were called active. Another 10% or so got no clear call; they are omitted. This is one part of a sample in which actives are shown more often than they occur. Calls come from the whole dose curve; as a rule, active = well fitted inhibition curve with a large enough effect; inconclusive = small, poorly fitted or top-dose-only effect; inactive = flat fitted curve, though single readings scatter.

Experiment: qHTS for antagonists of the Thyroid Stimulation Hormone Receptor: Hit Validation in HTRF Activity in a Luteinizing Hormone Receptor Cell Line
Details: LHR-expressing cell line, cAMP HTRF, antagonist mode; series mostly up to 58 µM; activity change, negative = inhibition: at the top concentration
Excerpt: The thyroid-stimulating hormone receptor (TSHR) is a member of the 7 trans-membrane-spanning receptor (7TMR) family of cell surface receptors. TSHR-mediated hyperthyroidism is important in thyroid pathology. The development of small molecule antagonists of TSHR may lead to therapeutic approaches for TSHR-mediated hyperthyroidism caused by constitutively activating mutations or stimulating auto-antibodies associated with Graves' disease. Graves' disease is the leading cause of hyperthyroidism and is caused by autoantibodies that stimulate TSHR (TsAbs) causing thyroid growth and unregulated overproduction of thyroid hormones and existing treatments have liabilities (agranulocytosis). In addition, TSHRs are known to be expressed in multiple extrathyroidal tissues including bone, brain, kidney, testis, fat and cells of the immune system but the role of the TSHR in these tissues is not clear. Therefore, TSHR antagonists/inverse agonists could be used as probes of extrathyroidal TSHR function. Finally, TSHR inverse agonists, which are a subclass of antagonists that inhibit agonist-independent (or basal or constitutive) TSHR signaling, could be used to inhibit TSH-independent signaling in patients with recurrent or metastatic thyroid cancer who are receiving thyroid hormone to suppress TSH.
In collaboration between scientist from the NCGC and the NIDDK, a miniaturized HTRF high-throughput screen was developed. It's a cell based assay, where an anti cAMP antibody contains a fluorescent cryptate tag (excitation 337 nm; emission 620 nm) and the acceptor is cAMP-d2 (excitation 620 nm; emission 665 nm). When antibody and cAMP-d2 interact and are excited by a 337 nm light, a FRET occurs resulting in emission at 665 nm. The assay is competition between cAMP-d2 and cAMP (from the cell lysate). The homogeneous protocol allows for one step dispense after stimulation that is automation friendly. In order to confirm specificity of the compounds to the TSHR, a confirmatory assay was conducted on a similar family member, the Luteinizing Hormone (LH) receptor, transfected into a HEK 293 cell line, using an orthogonal detection technology to measure cAMP stimulation: antibody-based Homogeneous Time Resolved Fluorescence (HTRF).
NIH Chemical Genomics Center [NCGC]
NIH Molecular Libraries Probe Centers Network [MLPCN]
Assay Provider: Marvin Gershengorn, NIDDK
Homogeneous Time Resolved Fluorescence (HTRF) cAMP Assay. HEK 293 cells stably transfected with a vector containing the LH receptor and maintained under hygromycin selection were obtained from the laboratory of Dr. Marvin Gershengorn. Compounds were assayed using a HTRF cAMP detection kit (Cisbio) on the LH receptor transfected cell line. Briefly, 750 cells were plated in 2.5 ul/well of complete media (DMEM containing 10 % FCS, and 100 uM RO 20-1724) in 1536 well solid bottom white plates and 23 nl/well compound in DMSO solution or controls was added. Following 30 minute incubation at room temperature, 2.5 ul/well of labeled d2 cAMP and 2.5 ul/well of anti-cAMP antibody (both diluted 1:20 in lysis buffer) were added to each well using a flying reagent dispenser (Aurora Discovery, San Diego) . Plates were measured using the Envision plate reader (PerkinElmer, Boston, MA) with excitation at 330 nm and emissions of 615 nm and 660 nm.
% is set by controls: 0 for no effect and ±100 for the full control effect; potency is the fitted concentration of half-maximal effect.

Activity change, negative = inhibition, inactive:
O=C(Nc1ncc(S(=O)(=O)c2ccc([N+](=O)[O-])cc2)s1)c1ccc2ccccc2c1 -3.12%, Cc1cc(C(=O)CCl)c(C)n1CCc1ccccc1 -0.254%, COc1cc([N+](=O)[O-])cc(/C=C2/SC(=S)N(Cc3ccccc3)C2=O)c1O -3.99%, CN(C)c1ccc(NC(=S)c2ccc3ccccc3n2)cc1 1.72%, Clc1ccc(CCNc2ncnc3nc[nH]c23)cc1 -2.95%, N#C/C(=N\Nc1cccc([N+](=O)[O-])c1)C(=O)c1ccc(Br)cc1 -1.57%, CCCCCCOc1ccc(NC(=O)CC2C(=O)N(CC)C(=S)N2Cc2ccco2)cc1 (centres undefined) 0.236%, CCOc1cc(C(=S)N2CCOCC2)ccc1OC(=O)c1ccccc1 -1.14%, O=C(NC1C2CC3CC(C2)CC1C3)c1ccc2c(c1)OCO2 (centres undefined) 1.26%, O=C(Nc1nc2c(s1)CCCC2)c1ccc2ncsc2c1 -6.37%, Cc1ccc(CS(=O)(=O)c2ncc(Cl)c(C(=O)Nc3nnc(C(C)C)s3)n2)cc1 -6.84%, O=C(CN1C(=O)NC2(CCCCCC2)C1=O)N1CCC(Cc2ccccc2)CC1 -0.781%, O=C(OCCc1cc2ccccc2c(=O)o1)c1ccccc1C(F)(F)F -0.186%, COC(=O)c1ccc(NC(=O)c2nc(S(=O)(=O)Cc3cccc(C)c3)ncc2Cl)cc1 -1.75%, Cc1ccccc1NC1c2ccccc2C(=O)N1Cc1ccco1 (centres undefined) 0.697%, Cc1sc2ncnc(N3CCN(CCOc4ccc(Cl)cc4)CC3)c2c1C -1.63%, CC(C)c1ccc(/C=C/C(=O)NCCC2=CCCCC2)cc1 1.16%, O=C(COC(=O)c1cc(S(=O)(=O)N2CCOCC2)c(Cl)cc1Cl)c1ccc[nH]1 -1.62%, C/C(=N\Nc1cc(C)nc(-c2ccccc2O)n1)c1ccccc1 0.625%, Cc1ccc(C(=O)C2=C(O)C(=O)N(c3ncccn3)C2c2ccccc2F)o1 (centres undefined) -6.53%, O=C(Nc1ccccc1)c1nnsc1S(=O)(=O)c1ccc(Cl)cc1 -4.24%, O=S(=O)(Nc1cc(Cl)ccc1-n1cncn1)c1cc(Br)ccc1Br -0.878%, Cc1c(C(=O)NCc2ccc3c(c2)OCO3)sc2nc(-c3ccccc3)cn12 0.0777%, Cc1cccc(CSCCNC(=O)c2ccc(N(C)S(=O)(=O)c3ccccc3)cc2)c1 -1.47%, O=c1c(Sc2ccccc2)c(C(F)(F)F)[nH]n1-c1ccccc1 2.36%, O=C(Nc1ccc(Oc2ccc(Cl)cc2)c(Cl)c1)c1cc(I)cc(I)c1O -0.309%, O=C(Nc1cccc(Cl)c1)Nc1ccc(Br)cc1F -5.11%, O=C(OCn1ncc(Cl)c(Cl)c1=O)c1cccc(C(F)(F)F)c1 -0.844%, COc1ccccc1NS(=O)(=O)c1cccc(NC(=O)c2ccc3ccccc3n2)c1 -1.31%, Nc1nc(SCc2ccccc2Cl)ns1 2.13%, COc1ccc2cc(/C=C3\SC(=S)NC3=O)c(N3CCOCC3)nc2c1 -2.49%, CCCCCCSc1nsc(NC(C)=O)n1 2.54%, Cc1ccc2cccc(Oc3ncnc4scc(-c5ccccc5)c34)c2n1 -7.58%, COc1cc(/C=C(\C#N)c2ccccn2)ccc1OCc1ccc(Cl)cc1 -1.94%, O=C(O)/C=C/c1ccc(S(=O)(=O)Nc2ccccc2C(=O)Nc2ccc(F)cc2)cc1 -0.301%, CC(C)Cc1nc2oc3c(Cl)ncnc3c2c2c1CCC2 -4.6%, CCOC(=O)c1ccc(NC(=O)c2nc(S(=O)(=O)Cc3ccccc3)ncc2Cl)cc1 -2.38%, CC(C)Cn1c(-c2csc3c2CCCC3)n[nH]c1=S 2.71%, COC(=O)c1ccc(C2N=C(c3cccs3)CC(c3ccccc3O)N2)cc1 (centres undefined) -2.24%, Cc1cccc(NC(=O)c2ccc(Cl)c(S(=O)(=O)N3CCc4ccccc43)c2)n1 -9.41%, COc1ccc(OC)c(NC(=O)c2cc(S(=O)(=O)NCc3ccco3)ccc2F)c1 -2.65%, CC1=NN(C(N)=S)C(=O)C1N=Nc1c(Br)cc(Br)cc1Br (centres undefined) 1.89%, COc1cc(C(C)=O)ccc1OCC(=O)Nc1ccc(Cl)c(S(=O)(=O)N2CCOCC2)c1 -7.28%, Nc1nc(SCC(=O)C23CC4CC(CC(C4)C2)C3)n[nH]1 1.45%

Potency, active:
CN(c1ccccc1)S(=O)(=O)c1ccc(NC(=O)c2nc(S(C)(=O)=O)ncc2Cl)cc1 30.1 µM, COc1ccc(CC(=O)Nc2cccc(-c3nnc(-c4cccc(C)c4)o3)c2)cc1OC 21.3 µM, COc1cccc(N2CCN(c3ncnc4c3cnn4-c3ccc(C)cc3C)CC2)c1 33.8 µM, COc1ccc(CNC(=O)C(c2ccco2)N(C(=O)c2snc(C(N)=O)c2N)c2cccc(OC)c2)cc1 (centres undefined) 13.5 µM, COc1ccc(-c2cc(-c3nc4ccccn4c3NCc3ccccc3)ccc2OC)cc1 9.53 µM
